Source: PubChem BioAssay (NCI)
This is part of a sample that, as a whole, favours compounds with a hit. Of some 83,000 tested, about 20% had one in any assay.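 Results are percent growth after 48 hours of single-concentration exposure. 100 means growth as in untreated cells, lower positive values show inhibition; negative values down to -100 show cell death.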 Values without a mark were called inactive. The source made the active and inactive calls. How the source made its calls: active means growth percent below 10; inactive means the rest.

What follows are compounds tested on HCT-15 colon (assay: NCI-60 one-dose screen, 48 h (100 = growth as untreated, 0 = no growth, -100 = all killed)). Conditions: 10 µM unless noted.

Structure (SMILES)	growth
O=C1CC23OC(C(O)c4ccccc4N12)C1C(c2ccccc2)=NOC13 (centres undefined)	29.7%
N#Cc1nc(-c2ccccc2)oc1S(=O)(=O)NCC(c1ccc(Cl)cc1)N1CCCCC1 (centres undefined)	35.3%
C#C[C@@]1(O)[C@@H](CO)O[C@@H](n2cc(Cl)c3c(N)ncnc32)[C@@H]1O	1.65% (active)
COc1ccc(-n2cc(COc3ccc4c5ccnc(C)c5n(CC(C)C)c4c3)nn2)cc1	63.4%

Each compound was assayed on HT29 colon in the same assay as above. Conditions: 10 µM unless noted.

Structure (SMILES)	growth
C=C1C(=O)O[C@H]2[C@H]1CC/C(COC(=O)c1cn(C)c3ccccc13)=C\CC[C@@]1(C)O[C@@H]21	-77.2% (active)
CCOCCc1c(O)nc(SC)[nH]c1=O	101%
COc1ccccc1N1CCN(CCCOc2ccc(C(=O)/C=C3/C(=O)Nc4ccccc43)cc2)CC1	25.8%
O=C(CCl)N1CCCc2ccccc21	103%
C#C[C@@]1(O)[C@@H](CO)O[C@@H](n2cc(Br)c3c(N)ncnc32)[C@@H]1O	3.26% (active)
COc1ccc(C(=O)c2cc(F)c(F)c(OC)c2F)cc1OC(=O)CCl	94.8%
Cc1ccccc1NC(=O)c1sc2nc(C)c(C(C)O)cc2c1N (centres undefined)	3.12% (active)
OCCNc1nc(NCCO)nc(Nc2ccc(C3=NN(c4cc(Cl)cc(Cl)c4)C(c4ccc(Cl)cc4)C3)cc2)n1 (centres undefined)	-46% (active)
COc1ccc(NC(=O)c2sc3nc(C)c(C(C)=O)cc3c2N)cc1	83.5%
Cc1ccc(-c2nc(C#N)c(S(=O)(=O)N(C)CCO)o2)cc1	28.1%
